Test results from PubChem BioAssay AID1159580 (chemical genetic matrix, 2015).
About 2,000 (36%) of roughly 5,500 compounds were called active. Inconclusive results (about 18%) are left out. Cut-off read from the data, not from the text of the source: active = normalized growth mostly below about 0.91 (no sharp cut-off); inconclusive = no clear call, values can overlap the other calls; inactive = mostly above about 0.92. The list shows a part of the results.

Assay: chemical genetic growth profiling, strain panel (AID 1159580);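 note: tested at 20 µM; growth read once vehicle control cultures reached saturation at 30 °C; 1 = growth at the plate median or of vehicle wells; lower values mean less growth of the strain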
Settings: S. cerevisiae deletion strains, growth OD

Measured: normalized growth

NCCc1c[nH]c2ccc(O)cc12
inactive: locus YAL013W, strain DEP1, active compounds read low 1.02 | locus YAL040C, strain CLN3, active compounds read low 0.969 | locus YCL061C, strain MRC1 (second series), active compounds read low 1.01 | locus YDR363W, strain ESC2, active compounds read low 1.01 | locus YER002W, strain NOP16, active compounds read low 1.01 | locus YHR030C, strain SLT2, active compounds read low 1.02 | locus YHR079C, strain IRE1, active compounds read low 1.02 | locus YJL095W, strain BCK1, active compounds read low 1.01 | locus YJR066W, strain TOR1, active compounds read low 0.942 | locus YLR113W, strain HOG1, active compounds read low 0.991 | locus YMR307W, strain GAS1, active compounds read low 1.03 | locus YNL175C, strain NOP13, active compounds read low 1.01 | locus YNL183C, strain NPR1, active compounds read low 0.949 | locus YNL197C, strain WHI3, active compounds read low 1 | locus YNL224C, strain SQS1, active compounds read low 1.01 | locus YOR083W, strain WHI5 (second series), active compounds read low 1.04 | locus YOR231W, strain MKK1, active compounds read low 1.02 | locus YPL256C, strain CLN2, active compounds read low 1.01
